# From PubChem BioAssay
# Shown are actives, neighbours in structure and some others; about 4.8% of the full set was active somewhere.
# USP1-UAF1 inh: USP1/UAF1 (human) deubiquitinase inhibition | O94782 | recombinant USP1/UAF1, Ub-Rhodamine cleavage fluorescence | Potency, µM (doses to about 57.1 µM), actives largely listed as inhibitors | hit rate 0.23% among 390,000 | AID 743255; note: nearly all actives have a fitted effect of over 60% in size
# Target sequence (O94782 whole entry, looked up): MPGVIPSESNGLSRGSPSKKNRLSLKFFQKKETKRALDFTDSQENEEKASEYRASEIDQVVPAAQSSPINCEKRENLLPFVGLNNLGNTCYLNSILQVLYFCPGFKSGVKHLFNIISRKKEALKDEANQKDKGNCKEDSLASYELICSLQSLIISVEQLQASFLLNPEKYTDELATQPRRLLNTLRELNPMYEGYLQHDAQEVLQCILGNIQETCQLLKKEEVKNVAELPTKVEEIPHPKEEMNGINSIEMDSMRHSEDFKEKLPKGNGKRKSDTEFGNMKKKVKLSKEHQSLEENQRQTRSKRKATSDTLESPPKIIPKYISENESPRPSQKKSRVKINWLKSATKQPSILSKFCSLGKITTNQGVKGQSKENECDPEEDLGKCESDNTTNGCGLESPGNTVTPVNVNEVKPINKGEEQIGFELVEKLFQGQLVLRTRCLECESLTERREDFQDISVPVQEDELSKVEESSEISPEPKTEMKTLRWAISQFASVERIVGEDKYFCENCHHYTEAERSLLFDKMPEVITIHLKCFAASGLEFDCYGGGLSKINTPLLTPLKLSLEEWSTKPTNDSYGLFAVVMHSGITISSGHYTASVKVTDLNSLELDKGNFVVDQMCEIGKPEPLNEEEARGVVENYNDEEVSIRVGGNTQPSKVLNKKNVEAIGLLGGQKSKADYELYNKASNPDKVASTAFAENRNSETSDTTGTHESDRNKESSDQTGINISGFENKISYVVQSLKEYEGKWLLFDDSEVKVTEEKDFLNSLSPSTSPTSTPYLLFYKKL
#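 1 nM enzyme complex + cpd, 15 min RT; start with Ub-Rho 150nM final; kinetic fluorescence ex 480/em 540, 6 reads q60 s. Buffer 50mM HEPES pH 7.8, 0.5mM EDTA, 0.1 mg/ml BSA, 1mM TCEP, 0.01% Tween-20.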
# ATXN viability: cell viability loss in ATXN counter-screen; S2 cells (HEK-293 line with an ATXN2-luciferase reporter) viability, CellTiter-Fluor protease fluorescence, 24 h; Potency, µM (top dose mostly 56.7 µM), hits mostly cytotoxic; hit rate 0.49% among 400,000; AID 651635; note: nearly all actives have a fitted effect of over 40% in size
# ATXN2 expr inh: reduces ATXN2 reporter expression in HEK-293 cells; HEK-293 ATXN2-luciferase reporter, luminescence, 24 h; hit rate 0.72% among 360,000; Potency, µM (series often up to 57 µM), usual class: inhibitors; AID 1745845; note: nearly all actives have a fitted effect of over 55% in size
#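 ATXN2-luciferase reporter cells (luciferase flanked by upstream and downstream ATXN2 gene portions) were treated 24 h at 37 °C with compounds at up to 57 uM. SteadyGlo luminescence gave expression; GF-AFC fluorescence gave viability.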
# IL-1B inflam inh: inhibitors of inflammasome signaling (IL-1 beta secretion); THP-1 LPS/ATP IL-1B secretion, AlphaLISA, 16 h; active compounds read low; activity change, % at 57.5 µM; hit rate 4.7% among 360,000; in the data active = activity change below about -50%; inconclusive = mostly about -30% to -49%
#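 THP-1 cells pretreated 1 hr with compounds (up to 57.5 uM final), then stimulated with LPS (250 ng/mL final) plus ATP (1.25 mM final); secreted IL-1B measured by AlphaLISA after 16 hr, decreased signal indicating inhibition.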
# USP2a block: blocks human ubiquitin-specific protease USP2a. O75604. USP2 core, Ub-CHOP2 coupled fluorogenic reporter, 485/531. Potency, µM (doses to about 38.3 µM), most hits filed as inhibitors. hit rate 0.01% among 330,000
#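 Deubiquitinase activity read as fluorescence (485/531 nm) after Ub-CHOP2 cleavage activates the enterokinase reporter on its substrate; USP2 core 10nM, Ub-CHOP2 and substrate 25nM each, 30min compound preincubation then 60min RT; data normalized to NEM, curves fitted.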
# Hits are given with their value; – = inactive; ? = inconclusive; · = no result shown; [ ] = remark or other dose. Unless noted, calls come from the whole dose curve; as a rule, active = well fitted curve in the direction sought with a large enough effect; inconclusive = small, poorly fitted or top-dose-only effect, or another doubt; inactive = no such curve, though single readings can be large; an effect the other way counts as inactive or inconclusive.
SMILES,USP1-UAF1 inh,ATXN viability,ATXN2 expr inh,IL-1B inflam inh,USP2a block
COC(=O)c1ccc(CNC(=O)COC(=O)/C=C/c2ccc(O)c(OC)c2)cc1,–,–,–,-68.1,–
O=C(NCC1(N2CCOCC2)CCCCC1)c1cnn(-c2nccc(-c3cccs3)n2)c1C1CC1,·,–,·,·,·
COc1ccc2c(c1)CC/C(=C/c1ccccn1)C2=O,–,–,–,?,–
Nc1nc(N)c2c(ccc3c2ccn3Cc2cccc([N+](=O)[O-])c2)n1,·,?,?,-108.7,·
CCN1CCN(S(=O)(=O)c2ccc(Cl)c(C(=O)N(C)C(c3ccccc3)c3ccccc3)c2)CC1,–,–,–,-75,–
CCCCOc1ccc(C(=O)N/N=C/c2cn[nH]c2-c2ccc(OC)c(OC)c2)cc1,–,?,?,-56,–
CCCN(CCC)CCNC(=O)c1nn(C)c2c1CS(=O)(=O)c1ccccc1-2,–,?,–,·,·
CC(Oc1ccccc1)C(=O)Nc1nc(-c2ccncc2)cs1 (centres undefined),–,–,–,–,–
O=C(NCCN1CCOCC1)c1cnn2c(-c3ccccc3)cc(-c3ccccc3)nc12,–,–,–,-55.2,–
O=C(Nc1ccc(Nc2ccccc2)cc1)c1c(Cl)cccc1Cl,–,?,–,-87,·
CCOC(=O)c1c(C)cc2c(CO)n[nH]c(=O)c2c1C,–,–,·,–,·
Cc1ccc2c(c1)-n1c(nc3ccccc3c1=O)C(CC(C)C)NC2=O (centres undefined),·,·,·,·,–
CCn1cc(C(=O)NCCc2ccccc2)c(=O)c2cc(S(=O)(=O)N3CCc4ccccc4C3)ccc21,–,–,–,·,·
COc1ccc(NC(=O)c2cccc(N3CCCS3(=O)=O)c2)c(OC)c1,–,–,–,·,·
Cc1c(C(=O)NCC2Cc3cccc(-c4cncnc4)c3O2)c(-c2ccccc2)nn1-c1ccccc1 (centres undefined),·,–,·,·,·
Cc1nc2cc(-c3cccc(F)c3)nn2c(C)c1CCC(=O)Nc1ccccc1C(N)=O,–,–,?,·,·
Cc1oc(-c2cccc(Cl)c2)nc1CN1CCC(C(=O)NCCc2ccc(Cl)cc2)CC1,–,–,–,·,·
CNC(C)C#Cc1ccc2sc3cccc(OC)c3c(=O)c2c1 (centres undefined),–,–,–,-80.5,–
COc1ccc(-c2csc(CCN3N=C(C)CC3=O)n2)cc1,?,?,–,-53,–
CC(C)NC(=S)NC(=O)c1ccc(-c2ccccc2)cc1,–,–,–,-57,–
Cc1c(-c2nc(N)nc(Nc3ccccc3F)n2)oc2ccccc12,–,–,–,–,–
COc1ccc(-n2c(-c3ccc(Br)cc3)c[n+]3c2CCC3)cc1,–,?,?,-67,–
CCC(c1ccccc1)C(CC)c1cc(O)c(O)c(O)c1 (centres undefined),–,?,?,-78.3,·
Cc1cc(C)cc(OCC(O)CN2CCC(CN3C(=O)c4cccc5cccc(c45)C3=O)CC2)c1 (centres undefined),–,·,20µM,-80.8,–
Cc1ccc(/C=C/C(=O)NC(=S)Nc2ccccc2C(=O)NC2CCCCC2)cc1,–,?,?,–,–
SMILES,USP1-UAF1 inh,ATXN viability,ATXN2 expr inh,IL-1B inflam inh,USP2a block
Cc1cn([C@H]2C[C@H](O)[C@@H](CNC(=O)[C@H](N)Cc3cn(COCc4ccccc4)cn3)O2)c(=O)[nH]c1=O,–,–,–,–,·
COC(=O)[C@@H]1CCCN1C(=O)c1c(OC)cc(=O)n2c1CCN(Cc1ccc3c(c1)CCO3)CC2,·,–,·,·,·
CN(C)C(=O)CSc1nc(-c2ccccc2)nc2c1CCCC2,–,–,?,-70,–
CCOC(=O)C1(CCOc2ccccc2)CCN(Cc2ccc(OC)c(O)c2)CC1,–,–,–,-52,–
CCc1ccc(-n2nc(CO)c(C(=O)NCc3ccccn3)n2)cc1,–,·,·,·,·
CC[C@@H]1C/C=C\Cc2ccccc2[C@H](C(=O)C[C@H](O)CC(C)=O)OC1=O,–,–,–,–,–
CC(=NNC(=S)N1CCN(c2ccccn2)CC1)c1ccccn1,–,–,–,–,·
COc1ccccc1CNC(=O)c1c(N)n(CCCN2CCOCC2)c2nc3ccccc3nc12,?,–,?,?,–
N=C(N)c1ccc(Cl)cc1,–,–,–,–,–
C=CCN1C(=O)S/C(=C\c2ccc(N3CCOCC3)cc2C)C1=O,–,–,–,–,–
CCOC(=O)C(C)Sc1nc(=O)n2cc(C)ccc2n1 (centres undefined),?,–,–[11.3 µM],-101.2,–
COc1ccccc1CNS(=O)(=O)c1ccc(-n2cccn2)cc1,–,–,–,–,–
CCc1sc(C(=O)Nc2ccc3c(c2)OCO3)cc1C,–,–,–,-80.3,–
Cc1cccc(NC(=S)N(Cc2cccs2)Cc2cc3cc(C)cc(C)c3[nH]c2=O)c1,–,–,–,–,–
COc1cc(/C=N/NC(=O)c2cccc(S(=O)(=O)N3CCCC3)c2)cc(OC)c1O,–,–,–,–,–
CCc1ccc(CN2CCCC(CNS(=O)(=O)c3ccc(OC)cc3)C2)cc1 (centres undefined),–,–,–,-94,–
CCOC(=O)c1c(NC(=O)COC(=O)/C=C/c2ccco2)sc2c1CC(C)(C)NC2(C)C,–,–,–,-68.2,–
OCC1OC2C(NC(=S)N2c2ccccc2)C(O)C1O (centres undefined),–,–,–,–,·
Cc1ccc(NC(=O)c2cn3c4c(ccc(Cl)c4c2=O)OC(C)C3)c(C)c1 (centres undefined),–,–,–,·,·
CNC(=O)/C(C#N)=C/c1c(N2CCN(c3cccc(Cl)c3)CC2)nc2c(C)cccn2c1=O,–,·,–,-66.3,–
CC(O)(c1ccccc1)C(c1ccccc1)C1CCCCN1 (centres undefined),–,–,–,?,–
COc1cccc(OCC(O)CN2CCC(CN3C(=O)c4cccc5cccc(c45)C3=O)CC2)c1 (centres undefined),–,?,?,-96.6,–
CCc1ccc(-c2csc(-c3cc4cc(Br)ccc4oc3=O)n2)cc1,–,–,–,·,·
Cc1nc(N=C(N)N)nc2ccccc12,?,–,?,-101,–
Cc1ccc(C)c(NC(=S)c2ccccn2)c1,–,–,–,-101,–
SMILES,USP1-UAF1 inh,ATXN viability,ATXN2 expr inh,IL-1B inflam inh,USP2a block
O=C(NCc1ccccc1Cl)c1ccc(NC(=O)N2CCCCc3ccccc32)cc1,–,–,–,·,·
COc1ccc(-n2c(-c3ccc(Br)cc3)n[nH]c2=S)cc1,–,–,–,–,–
CCOC(=O)c1ccccc1NC(=O)/C=C/C(=O)O,–,–,–,?,–
CC(C)(C)CC(=O)Nc1ccc(Nc2ccccc2)cc1,–,–,–,-62,–
COc1cc2cc(-c3ccc(O)cc3O)nc(C)c2cc1OC,–,–,–,-73,–
Nc1nsc2ccccc12,–,–,–,-99,–
